The record followed here is the supplement of paper PMC10849652.

About 8,800 targets were measured; listed, in parts, are those with a hit and a random draw of the rest. About 0.5% of all pairs of compound and target were hits. A number with no mark means an inactive call.

Assay in all cases: log2 fold change, soluble protein after heating vs DMSO (PISA); higher = thermal stabilisation; K562 lysate, 10 uM; active = over 0.2 and 3.5 SD of the protein, either way, in both replicates (recomputed)
Compound in experiment [1]: CC(=O)c1cnc2ccc(-c3cc(Cl)c(O)c(Cl)c3)nc2c1N[C@H]1CC[C@H](CN(C)C)CC1
The method, boiled down:
(§1)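 Pellets of K562 cells were dounce-homogenised in PBS pH 7.4 with 1 mM MgCl2, and the crude extract was held at 1 mg/mL protein for a 30 min treatment with 10 μM compound. Aliquots were heated for 3 min over 48°C-58°C and pooled before NP-40 was added to 0.5% at 4°C. The supernatant from 21,000xg for 90 min was quantified by TMTpro 16plex LC-MS/MS with channel sums equalised. Values are reported from duplicates as log-two fold change in thermal stability relative to solvent controls.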

Compound in experiment [2]: CC1=C(C(CC(=O)N1)C2=CC=C(C=C2)C(F)(F)F)C(=O)NC3=C(C=C4C(=C3)C=NN4)F
The method, boiled down: as §1

Compound in experiment [3]: CC1=CC=C(C=C1)SC2=C3C=C(SC3=CN=C2)C(=O)N
The procedure, abridged: as §1

Compound in experiment [4]: C1=CC=C(C=C1)C2=NC(=C(N2)C3=CC=NC=C3)C4=CC(=C(C=C4)Cl)O
The procedure, abridged:
as §1

Compound in a further experiment: C1COCCN1CCN2C3=CC=CC=C3N=C2NC(=O)C4=CC(=CC=C4)[N+](=O)[O-] [IRAK-1-4 Inhibitor I]
The procedure, abridged:
as §1

Compound in a further experiment: CC(C)(C)Cn1c(N)nc2ccc(-c3[nH]c(C(C)(C)C)nc3-c3ccc(F)cc3)nc21 [ralimetinib]
The method, boiled down: as §1

Compound in experiment [5]: CC(C)(O)CC(=O)NCCn1ccc2ncnc(Nc3ccc(Oc4cccc(C(F)(F)F)c4)c(Cl)c3)c21
The procedure, abridged: as §1

Compound in experiment [6]: CC1=C(C=C(C=C1)NC(=O)C2=CC(=CC=C2)N(C)C)NC(=O)C3=CC=C(C=C3)O
The method, boiled down:
as §1

Compound in experiment [7]: C/C(=N\NC(=O)C1=CC(=CC=C1)S(=O)(=O)N2CCOCC2)/C3=C(C=CC(=C3)Cl)O
The procedure, abridged:
as §1

Compound in experiment [8]: C1=CC2=C(C=CC(=C2)/C=C\3/C(=O)NC(=NCC4=CC=CS4)S3)N=C1
The method, boiled down: as §1

Compound in experiment [9]: C1=CC2=NC=CN=C2C=C1/C=C/3\C(=O)NC(=O)S3
The procedure, abridged:
as §1

Compound in experiment [10]: C1=CC=C2C(=C1)C3=NNC4=CC=CC(=C43)C2=O
The method, boiled down: as §1

Compound in experiment [11]: C1CCN(C1)C(=O)NC2=CC=CC(=C2)NC3=NC=C(C(=N3)NCCC4=CN=CN4)Br
The method, boiled down:
as §1

Compound in experiment [12]: C1CN(CCC1(CC2=CC=C(C=C2)Cl)N)C3=NC=NC4=C3C=CN4
The procedure, abridged: as §1

Compound in a further experiment: C=CC(=O)N1CCC[C@@H](n2nc(-c3ccc(Oc4ccccc4)cc3)c3c(N)ncnc32)C1 [ibrutinib]
The procedure, abridged: as §1

Compound in experiment [13]: CC1=C(C2=C(C=C1)C(=O)C3=CC=CC=C3N2CCCN)C
The method, boiled down:
as §1

Compound in another experiment: C#Cc1cccc(Nc2ncnc3cc(OCCOC)c(OCCOC)cc23)c1 [erlotinib]
The procedure, abridged: as §1

Compound in experiment [14]: C1=CC(=CC=C1C2=NC3=C(N2)C=C(C=C3)C(=O)N)OC4=CC=C(C=C4)Cl
The procedure, abridged:
as §1

Compound in experiment [15]: CC(C)C1=C2N=C(C=C(N2N=C1)NCC3=CC=CC=C3)NCCCCCCN
The method, boiled down:
as §1

Compound in experiment [16]: CC1=C(C=C(C=C1)NC(=O)C2=CC(=CC=C2)C(C)(C)C#N)NC3=CC4=C(C=C3)N=CN(C4=O)C
The procedure, abridged:
as §1

Sequence of UniProt Q5TEU4 (Q5TEU4 whole entry, looked up): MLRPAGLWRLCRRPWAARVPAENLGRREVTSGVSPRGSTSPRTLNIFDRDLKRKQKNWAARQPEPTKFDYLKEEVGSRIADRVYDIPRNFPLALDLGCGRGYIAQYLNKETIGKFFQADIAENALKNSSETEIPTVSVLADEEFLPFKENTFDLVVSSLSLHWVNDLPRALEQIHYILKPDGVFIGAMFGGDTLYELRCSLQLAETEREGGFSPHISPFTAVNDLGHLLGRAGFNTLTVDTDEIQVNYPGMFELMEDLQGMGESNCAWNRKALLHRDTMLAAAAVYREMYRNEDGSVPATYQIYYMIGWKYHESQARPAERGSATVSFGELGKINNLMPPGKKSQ
Sequence of UniProt P48552 (P48552 whole entry, looked up): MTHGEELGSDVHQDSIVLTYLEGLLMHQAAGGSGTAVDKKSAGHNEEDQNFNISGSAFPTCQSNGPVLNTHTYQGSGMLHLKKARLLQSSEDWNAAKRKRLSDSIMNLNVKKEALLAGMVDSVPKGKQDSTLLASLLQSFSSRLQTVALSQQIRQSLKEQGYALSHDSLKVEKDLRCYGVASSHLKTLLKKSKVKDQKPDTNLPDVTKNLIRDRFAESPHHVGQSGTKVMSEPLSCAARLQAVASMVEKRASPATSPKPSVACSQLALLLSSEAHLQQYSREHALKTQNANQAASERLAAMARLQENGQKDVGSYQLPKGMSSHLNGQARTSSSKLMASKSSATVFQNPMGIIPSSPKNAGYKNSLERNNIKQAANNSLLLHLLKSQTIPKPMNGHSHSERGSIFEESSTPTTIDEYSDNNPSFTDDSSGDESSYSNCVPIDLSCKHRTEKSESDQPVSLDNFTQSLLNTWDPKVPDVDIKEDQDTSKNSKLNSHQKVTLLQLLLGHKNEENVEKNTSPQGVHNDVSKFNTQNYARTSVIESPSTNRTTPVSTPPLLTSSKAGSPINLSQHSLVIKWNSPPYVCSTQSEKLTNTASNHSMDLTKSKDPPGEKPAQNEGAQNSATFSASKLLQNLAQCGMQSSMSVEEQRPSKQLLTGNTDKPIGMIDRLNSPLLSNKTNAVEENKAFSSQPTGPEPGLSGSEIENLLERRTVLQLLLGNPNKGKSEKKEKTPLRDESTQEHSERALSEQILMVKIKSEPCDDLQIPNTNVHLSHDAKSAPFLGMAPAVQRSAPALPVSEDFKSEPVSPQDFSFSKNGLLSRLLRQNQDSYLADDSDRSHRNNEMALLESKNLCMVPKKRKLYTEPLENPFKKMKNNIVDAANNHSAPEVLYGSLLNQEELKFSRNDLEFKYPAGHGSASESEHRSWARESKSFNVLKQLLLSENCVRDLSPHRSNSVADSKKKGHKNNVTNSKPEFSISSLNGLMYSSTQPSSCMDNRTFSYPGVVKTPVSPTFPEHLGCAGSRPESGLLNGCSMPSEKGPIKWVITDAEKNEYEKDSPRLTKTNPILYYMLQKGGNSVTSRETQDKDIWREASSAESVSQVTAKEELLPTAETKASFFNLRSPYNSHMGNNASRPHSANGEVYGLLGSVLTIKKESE
Sequence of UniProt Q14934 (Q14934 whole entry, looked up): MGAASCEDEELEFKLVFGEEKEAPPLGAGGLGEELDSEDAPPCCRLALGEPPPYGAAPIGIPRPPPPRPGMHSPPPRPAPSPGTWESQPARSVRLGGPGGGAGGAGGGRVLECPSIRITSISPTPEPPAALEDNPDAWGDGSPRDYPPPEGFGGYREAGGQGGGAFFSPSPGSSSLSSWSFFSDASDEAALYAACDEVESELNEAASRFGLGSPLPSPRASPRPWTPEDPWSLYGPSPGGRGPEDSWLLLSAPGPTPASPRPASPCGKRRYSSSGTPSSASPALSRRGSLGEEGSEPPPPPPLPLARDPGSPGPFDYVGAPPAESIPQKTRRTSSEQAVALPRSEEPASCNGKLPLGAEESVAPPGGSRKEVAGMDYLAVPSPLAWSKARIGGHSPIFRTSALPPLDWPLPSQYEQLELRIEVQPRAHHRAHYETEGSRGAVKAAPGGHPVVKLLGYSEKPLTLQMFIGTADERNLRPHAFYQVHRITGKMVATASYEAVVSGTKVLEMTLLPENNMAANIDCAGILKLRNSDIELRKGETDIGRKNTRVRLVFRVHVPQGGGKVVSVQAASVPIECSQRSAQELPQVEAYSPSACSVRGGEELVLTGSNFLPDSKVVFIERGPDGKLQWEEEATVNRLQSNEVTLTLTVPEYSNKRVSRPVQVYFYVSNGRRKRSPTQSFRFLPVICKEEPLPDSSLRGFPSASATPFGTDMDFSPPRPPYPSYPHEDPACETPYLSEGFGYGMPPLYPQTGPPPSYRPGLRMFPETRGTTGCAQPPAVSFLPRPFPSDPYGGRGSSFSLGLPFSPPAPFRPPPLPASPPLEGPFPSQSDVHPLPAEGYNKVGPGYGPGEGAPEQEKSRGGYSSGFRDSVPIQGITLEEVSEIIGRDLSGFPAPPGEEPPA
Sequence of UniProt P84157 (P84157 whole entry, looked up): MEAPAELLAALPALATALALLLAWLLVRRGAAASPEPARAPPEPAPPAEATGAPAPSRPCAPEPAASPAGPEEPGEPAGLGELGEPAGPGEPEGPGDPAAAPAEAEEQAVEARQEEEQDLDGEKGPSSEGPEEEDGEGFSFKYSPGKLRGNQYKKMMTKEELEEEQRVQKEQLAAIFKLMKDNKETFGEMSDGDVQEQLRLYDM
Sequence of UniProt Q6N069 (Q6N069 whole entry, looked up): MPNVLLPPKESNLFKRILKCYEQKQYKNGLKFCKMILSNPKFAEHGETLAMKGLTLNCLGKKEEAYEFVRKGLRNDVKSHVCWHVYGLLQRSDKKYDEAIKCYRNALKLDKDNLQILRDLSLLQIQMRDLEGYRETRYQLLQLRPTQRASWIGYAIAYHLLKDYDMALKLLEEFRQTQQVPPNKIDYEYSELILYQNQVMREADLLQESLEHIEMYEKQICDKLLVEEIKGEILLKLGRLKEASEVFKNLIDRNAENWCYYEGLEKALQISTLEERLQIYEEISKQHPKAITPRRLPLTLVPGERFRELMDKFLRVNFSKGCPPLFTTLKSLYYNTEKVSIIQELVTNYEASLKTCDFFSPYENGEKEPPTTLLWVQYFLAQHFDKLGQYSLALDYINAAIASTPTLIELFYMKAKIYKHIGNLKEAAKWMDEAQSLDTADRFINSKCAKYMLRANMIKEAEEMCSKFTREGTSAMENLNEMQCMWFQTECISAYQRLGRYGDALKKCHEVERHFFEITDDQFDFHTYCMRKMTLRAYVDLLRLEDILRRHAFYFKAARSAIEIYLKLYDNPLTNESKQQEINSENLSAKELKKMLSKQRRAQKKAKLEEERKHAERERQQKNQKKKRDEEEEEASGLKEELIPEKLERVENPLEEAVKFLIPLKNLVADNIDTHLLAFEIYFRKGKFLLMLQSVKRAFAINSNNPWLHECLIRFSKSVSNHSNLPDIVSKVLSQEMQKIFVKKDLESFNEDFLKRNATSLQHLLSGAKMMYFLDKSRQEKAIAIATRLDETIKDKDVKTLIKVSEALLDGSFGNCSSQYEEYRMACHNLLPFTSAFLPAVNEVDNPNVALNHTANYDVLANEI
Sequence of UniProt Q9UBD5 (Q9UBD5 whole entry, looked up): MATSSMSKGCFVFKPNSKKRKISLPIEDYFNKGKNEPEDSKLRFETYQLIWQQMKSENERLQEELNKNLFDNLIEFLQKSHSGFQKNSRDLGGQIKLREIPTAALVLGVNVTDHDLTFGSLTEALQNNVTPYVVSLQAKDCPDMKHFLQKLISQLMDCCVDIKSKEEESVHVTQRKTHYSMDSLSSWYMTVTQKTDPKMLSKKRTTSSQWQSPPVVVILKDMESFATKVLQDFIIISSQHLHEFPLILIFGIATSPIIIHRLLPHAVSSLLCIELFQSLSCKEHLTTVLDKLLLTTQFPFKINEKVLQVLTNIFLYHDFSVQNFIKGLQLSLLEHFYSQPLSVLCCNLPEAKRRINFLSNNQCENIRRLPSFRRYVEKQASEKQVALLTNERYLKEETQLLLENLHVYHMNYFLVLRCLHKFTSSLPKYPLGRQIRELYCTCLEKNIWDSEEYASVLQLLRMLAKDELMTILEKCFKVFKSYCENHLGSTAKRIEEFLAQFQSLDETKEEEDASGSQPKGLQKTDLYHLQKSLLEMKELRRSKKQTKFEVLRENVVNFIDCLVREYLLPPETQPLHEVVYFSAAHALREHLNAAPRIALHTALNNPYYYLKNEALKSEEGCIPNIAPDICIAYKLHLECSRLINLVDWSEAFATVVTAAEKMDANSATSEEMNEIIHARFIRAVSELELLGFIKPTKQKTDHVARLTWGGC
Sequence of UniProt P47900 (P47900 whole entry, looked up): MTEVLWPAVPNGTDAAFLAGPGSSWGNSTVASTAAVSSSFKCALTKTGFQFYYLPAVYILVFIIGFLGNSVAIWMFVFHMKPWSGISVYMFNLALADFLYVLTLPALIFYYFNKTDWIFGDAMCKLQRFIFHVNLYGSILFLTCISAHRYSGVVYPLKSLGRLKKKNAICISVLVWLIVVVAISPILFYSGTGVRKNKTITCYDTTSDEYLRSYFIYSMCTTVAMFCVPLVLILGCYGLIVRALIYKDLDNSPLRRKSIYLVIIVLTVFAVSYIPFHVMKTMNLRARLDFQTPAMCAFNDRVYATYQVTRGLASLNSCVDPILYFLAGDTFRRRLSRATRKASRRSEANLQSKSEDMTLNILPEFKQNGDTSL
Sequence of UniProt Q5JRK9 (Q5JRK9 whole entry, looked up): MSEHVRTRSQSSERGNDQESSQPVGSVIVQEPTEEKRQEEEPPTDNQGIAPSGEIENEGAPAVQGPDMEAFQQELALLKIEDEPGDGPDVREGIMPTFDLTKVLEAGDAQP

As for ORC3 (UniProt Q9UBD5), the log2 fold change in experiment [1] is 0.161; in experiment [2], -0.007; in [3], 0.03.
With NUB1 (UniProt H7C5N1), the log2 fold change is 0.163 in experiment [4]; 0.183 with IRAK-1-4 Inhibitor I; 0.133 in the experiment with ralimetinib; -0.146 in experiment [5]; -0.131 in experiment [6].
With NAA16 (UniProt Q6N069), the log2 fold change in experiment [7] is -0.036; in [8] it was -0.022; in experiment [9], 0.027; in experiment [4], -0.127; in experiment [10] it was -0.206; in experiment [11], 0.136. The log2 fold change was -0.038 in [12]; 0.017 with IRAK-1-4 Inhibitor I; -0.047 with ibrutinib; 0.097 in experiment [1]; -0.179 in the experiment with ralimetinib; 0.085 in experiment [5]. Besides, the log2 fold change in [2] was 0.092; in experiment [13], 0.105; in [6] it was 0.147; in experiment [3], 0.062.
For the target P2RY1 (UniProt P47900), the log2 fold change in the experiment with erlotinib is -0.014; in [14] it was -0.07; in experiment [9], 0.148; in experiment [4], 0.023; in experiment [11], -0.024; in [12], 0.094. In addition, the log2 fold change is 0.07 with IRAK-1-4 Inhibitor I; -0.026 with ibrutinib; 0.102 in [1]; -0.045 with ralimetinib; -0.107 in experiment [5]; -0.322 in [15]. Also, the results for the log2 fold change in experiment [13], in experiment [6] and in experiment [3] were 0.064, -0.009 and 0.058, respectively.
As for NPLOC4 (UniProt I3L3I1), the log2 fold change was -0.029 in [9]; -0.128 in [11]; 0.046 in experiment [12]; -0.022 with ibrutinib; -0.169 in [13]; 0.447 in experiment [16].
As to PAGE2B (UniProt Q5JRK9), the log2 fold change with erlotinib was 0.056; in [7] it was 0.038; in [14], -0.033; in experiment [8], -0.085; in experiment [4], -0.021; in experiment [10], 0.093. In addition, the log2 fold change in experiment [11] was 0.055; in [12] it was 0.055; with IRAK-1-4 Inhibitor I it was 0.148; in [1] it was -0.049; with ralimetinib, -0.024; in experiment [5], -0.032. Moreover, the log2 fold change in experiment [15] was -0.054; in experiment [2], 0.023; in [13], 0.044; in [16], -0.003; in experiment [6] it was 0.238; in [3] it was 0.022.
Regarding MXRA7 (UniProt P84157), the log2 fold change is -0.001 with erlotinib; 0.062 in experiment [7]; 0.118 in experiment [14]; 0.17 in experiment [8]; -0.062 in experiment [4]; -0.135 in experiment [10]. The log2 fold change in experiment [11] is 0.02; in experiment [12] it was 0; with IRAK-1-4 Inhibitor I, -0.043; in experiment [1], -0.234; with ralimetinib, 0.108; in [5], 0.027. For the same target, the log2 fold change is -0.057 in [15]; -0.074 in experiment [2]; 0.024 in experiment [13]; 0.021 in [16]; 0.045 in experiment [6]; -0.023 in experiment [3].
Turning to NRIP1 (UniProt P48552), the log2 fold change in the experiment with erlotinib is 0.031; in [14], 0; in experiment [9], -0.033; in experiment [4], 0.024; in the experiment with IRAK-1-4 Inhibitor I it was 0.114; with ibrutinib it was -0.018. For the same target, the log2 fold change in [1] was -0.055; in the experiment with ralimetinib it was -0.05; in experiment [5], -0.165; in [15] it was -0.007; in [2], 0.093; in experiment [13] it was -0.217. The log2 fold change was 0.175 in [16], -0.005 in experiment [6] and -0.102 in experiment [3].
As to NFATC4 isoform 2 (UniProt Q14934), the log2 fold change in experiment [7] was -0.627 (active); in experiment [8] it was -0.132; in experiment [9] it was -0.064; in experiment [10], -0.224; in [11], -0.07; in experiment [12] it was -0.012. For the same target, the log2 fold change with ibrutinib was -0.053; in [1] it was -0.075; in experiment [2] it was -0.067; in experiment [13] it was -0.057; in [16] it was 0.125; in experiment [3] it was -0.063.
NTMT1 (UniProt S4R338): the log2 fold change was -0.182 in experiment [1] and 0.058 in [3].
Turning to NDUFAF5 (UniProt Q5TEU4), the log2 fold change in the experiment with erlotinib is -0.001; in experiment [7], 0.027; in [14], 0.016; in experiment [8], 0.021; in [9], -0.022; in experiment [4] it was 0.009. For the same target, the log2 fold change in experiment [10] is 0.11; in [11], 0.193; in [12], -0.056; with IRAK-1-4 Inhibitor I it was 0.07; in the experiment with ibrutinib, -0.007; in [1], 0.021. For the same target, the log2 fold change is -0.011 in the experiment with ralimetinib; -0.008 in [5]; -0.029 in [15]; 0.043 in experiment [13]; 0.076 in experiment [16]; -0.026 in experiment [6]. The log2 fold change in [3] is -0.048.
On to MTHFD1 (UniProt V9GZ32), for which the log2 fold change was 0.045 in [1], -0.18 in experiment [2] and 0.088 in experiment [3].
On to ORC1 (UniProt Q13415), for which the log2 fold change in experiment [11] is 0.216; in experiment [12] it was 0.05.
